SMILES strings stand for the structures. Screen size: about 16,000 compounds; about 5,700 (36%) were called active. Not shown: some 24% with an inconclusive outcome. The list shows a part of the results. Unmarked numbers belong to inactive results. Calls follow the shape of the dose curve; as a rule, active = well fitted curve in the direction sought with a large enough effect; inconclusive = small, poorly fitted or top-dose-only effect, or effect the other way; inactive = no such curve, though single readings can be large or run the other way.

Usually AC50 stands for the concentration at which the activity in the assay is half-maximal.
% is scaled to controls: 0 for no effect and ±100 for the full control effect.

The target of the test is Cytochrome P450 1A2 (Homo sapiens) (UniProt P05177). The test is described as follows: Cytochrome panel assay with activity outcomes. The note with it: recombinant CYP, pro-luciferin dealkylation, luminescence, p450-cyp1a2; series mostly up to 57.1 µM; activity, negative = inhibition: at the top concentration.
Sequence of Cytochrome P450 1A2 (Homo sapiens) (P05177 whole entry, looked up): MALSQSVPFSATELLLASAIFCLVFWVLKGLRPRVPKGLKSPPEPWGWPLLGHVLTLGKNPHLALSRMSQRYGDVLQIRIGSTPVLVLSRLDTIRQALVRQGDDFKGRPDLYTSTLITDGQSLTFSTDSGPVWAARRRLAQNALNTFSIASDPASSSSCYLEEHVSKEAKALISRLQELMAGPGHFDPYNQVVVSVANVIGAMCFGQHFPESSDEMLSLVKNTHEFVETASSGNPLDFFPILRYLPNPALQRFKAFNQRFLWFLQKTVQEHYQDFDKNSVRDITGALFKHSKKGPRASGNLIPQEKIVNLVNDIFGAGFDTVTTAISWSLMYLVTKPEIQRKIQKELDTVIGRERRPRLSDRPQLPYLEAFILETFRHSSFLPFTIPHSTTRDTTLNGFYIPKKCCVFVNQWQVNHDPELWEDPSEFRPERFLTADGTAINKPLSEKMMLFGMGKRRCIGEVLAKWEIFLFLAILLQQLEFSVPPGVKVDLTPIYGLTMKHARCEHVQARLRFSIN
In the case of `C=Cn1ccnc1P(=S)(c1nccn1C=C)C1CCCCC1`, the “activity, negative = inhibition” value is -21.2%.

For the compound `O=[N+]([O-])O[C@H]1CO[C@H]2[C@H]1OC[C@@H]2O[N+](=O)[O-]`, the “activity, negative = inhibition” value was 0.921% [at 25.6 µM].

On to `C[C@@H]1[C@@H]2Cc3ccc(O)cc3[C@@]1(C)CCN2CC1CC1`, for which the “activity, negative = inhibition” value is -14.6%.

Take `CS(=N)(=O)CC[C@H](N)P(=O)(O)O` (some centres undefined): the activity, negative = inhibition was -13.9% [at 11.4 µM].

Turning to `CC1=C(CC[C@H](C)CO)O[C@@H]2C[C@@H]3[C@H]4CC[C@H]5C[C@@H](O)CC[C@]5(C)[C@@H]4CC(=O)[C@@]3(C)[C@@H]12`, the activity, negative = inhibition was -21.1% [at 2.29 µM].

As for `COC(=O)C(O)(c1c(C)[nH]c2ccccc12)C(F)(F)F` (centres undefined), the half-maximal activity concentration (AC50) is 15.8 µM (active).

Consider `N[C@@H](Cn1ccc(=O)n(Cc2ccc(C(=O)O)cc2)c1=O)C(=O)O`, for which the “activity, negative = inhibition” value was -15.7%.

On to `N#Cc1ccc(CN2CCC3(CC2)CCN(C(=O)Oc2ccccc2)CC3)cc1`, for which the “activity, negative = inhibition” value was 1.15%.

Turning to `CN(C)CS/C(N)=N/[C@H](O)C(Cl)(Cl)Cl`, the activity, negative = inhibition is 4.09% [at 2.29 µM].

As for `O=C(O)/C=C(\CC(=O)O)C(=O)O`, the activity, negative = inhibition is -6.78% [at 11.4 µM].

Turning to `CC[n+]1c(/C=C/N(C)c2ccccc2)sc2ccc(Cl)cc21`, the AC50 was 4.47 µM (active).

On to `O=c1c2ccccc2nc(N2CCCC2)n1-c1ccc(Cl)cc1`, for which the AC50 is 5.01 µM (active).

With `COc1ccc2cc1Oc1ccc(cc1)C[C@H]1c3cc(c(OC)cc3CCN1C)Oc1c(OC)c(OC)cc3c1[C@@H](C2)N(C)CC3`, the “activity, negative = inhibition” value was 2.06% [at 2.29 µM].

For the compound `O=C(Oc1ccccc1)N1CCC2(CCCN(Cc3nccs3)C2)CC1`, the “activity, negative = inhibition” value was 1.1%.

As to `O=C(CCCN1CCC(n2c(=O)[nH]c3ccccc32)CC1)c1ccc(F)cc1`, the AC50 entry is “inactive”.

On to `C[C@H]1[C@H](NC(=O)/C(=N/OC(C)(C)C(=O)O)c2csc(N)n2)C(=O)N1S(=O)(=O)O` (stereo in doubt), for which the activity, negative = inhibition is -4.29% [at 25.6 µM].

`C=C(CC1(C(C)NP(=O)(c2ccccc2)c2ccccc2)CC1)c1ccccc1` (centres undefined): the AC50 was 15.8 µM (active).

Take `O=C1C2CCN(CC2)C1(CO)CO`: the activity, negative = inhibition is -15.4% [at 11.4 µM].

With `N#CCCCC[N+]12CN3CN(CN(C3)C1)C2`, the activity, negative = inhibition was 15% [at 2.29 µM].

For the compound `Fc1ccccc1CCNCc1cccc(Cl)c1Cl`, the AC50 was 5.62 µM (active).

For `CN(C)C(=O)Oc1cc(OC(=O)N(C)C)cc([C@@H](O)CNC(C)(C)C)c1`, the activity, negative = inhibition is -3.04% [at 25.6 µM].

Take `CC[N+](C)(C)c1cccc(O)c1`: the “activity, negative = inhibition” value is -7.54%.

`c1cc2cc(c1)C[n+]1ccc(c3ccccc31)NCc1ccc(cc1)CNc1cc[n+](c3ccccc13)C2`: the “activity, negative = inhibition” value was -11.6%.

In the case of `Cc1o[nH]c(=O)c1C[C@@H](N)C(=O)O`, the AC50 result is “inactive”.

On to `C[C@]12CC[C@@H]3[C@H](CCC4=CC(=O)CC[C@]43C)[C@]1(O)CC[C@@]2(O)C(=O)CO`, for which the “activity, negative = inhibition” value was 4.85% [at 2.29 µM].

As to `CN1CC[C@@]2(CCCN(C(=O)c3ccco3)C2)C1`, the “activity, negative = inhibition” value was 7.97%.

Take `N#CC(C#N)=Cc1ccc(O)c(O)c1`: the AC50 was 5.01 µM (active).

With `NC[C@@H](O)CSP(=O)(O)O`, the activity, negative = inhibition was -2.54% [at 11.4 µM].

As to `C[N+]1(C)C2CC[C@H]1CC(OC(=O)[C@@H](CO)c1ccccc1)C2` (some centres undefined), the “activity, negative = inhibition” value was 5.51% [at 11.4 µM].

Regarding `Clc1ccccc1-c1cncnc1NCCc1cnc[nH]1`, the AC50 is 1.58 µM (active).

As to `c1cncc(CNCCN2CCNCC2)c1`, the “activity, negative = inhibition” value is 6.05% [at 11.4 µM].

On to `c1ccc2cc(CC3=NCCN3)ccc2c1`, for which the “activity, negative = inhibition” value is 2.54%.

Regarding `C/C(=N\OC(=O)NC(C)C)c1sc(-c2ccccc2)nc1C`, the concentration at half-maximal activity (AC50) is 2 µM (active).

On to `C[C@]12CC[C@H](O)CC1=CC[C@@H]1[C@H]2CC[C@]2(C)C(=O)CC[C@H]12`, for which the “activity, negative = inhibition” value was -11.6%.

Consider `CCC(=O)Nc1ccc(N2CCN(CC)CC2)c(Cl)c1`, for which the “activity, negative = inhibition” value is 5.31%.

Regarding `CCOP(=O)(OCC)C(NC(C)=O)C(Cl)(Cl)Cl` (centres undefined), the “activity, negative = inhibition” value was 1.98%.

Consider `COc1ccc2c(c1OC)C(=O)O[C@H]2[C@H]1c2cc3c(cc2CCN1C)OCO3`, for which the AC50 entry is “inactive”.

Take `c1cc(CN2CCCC3(CCNCC3)C2)ccn1`: the “activity, negative = inhibition” value is -1.58%.

`O=C(c1ccccc1F)c1cn(Cc2ccccc2)c2ccccc12`: the AC50 is 7.08 µM (active).

As for `Cc1ccc(S(=O)(=O)N[C@@H](CCCCN)C(=O)CCl)cc1`, the “activity, negative = inhibition” value is 3.11%.

`OC1(c2ccc(Cl)cc2)CCN(Cc2c[nH]c3ccccc23)CC1`: the AC50 was 31.6 µM (active).

As to `O=C(C[n+]1ccc2ccccc2c1)c1ccc2ccc3ccccc3c2c1`, the concentration at half-maximal activity (AC50) was 2.51 µM (active).

On to `C=C(C)c1ccccc1` (tested in a mixture with another compound), for which the activity, negative = inhibition is -19.6% [at 2.29 µM].

Turning to `CN1CCCC2(CCN(C(=O)c3csnn3)CC2)C1`, the “activity, negative = inhibition” value was -5.37%.

These data come from PubChem BioAssay AID1851 (National Center for Advancing Translational Sciences (NCATS), 2009).
